In the library only some 6% were active in any assay of this set; here they are far more common.
D1 antagonist: blocks dopamine activation of the human D1 receptor | HEK293 TREx D1 cells, calcium flux, dopamine EC80; active compounds read low | activity change, negative = inhibition, % at 10 µM | actives 3.2% (n = 360,000); in the data active = activity change below about -30%; also: % is scaled to controls: 0 for no effect and ±100 for the full control effect
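Kinetic fluorescence of a calcium dye serves as the read-out. D1-expressing Hek293 Trex cells, induced overnight at 30 C, are exposed to compound for 180 s before an EC80 dopamine addition, then read 180 s further.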
D3 antag: D3 dopamine receptor (human) antagonism; D3R cells, DiscoveRx beta-arrestin luminescence, antagonist mode; active compounds read low; max response, negative = inhibition, %; actives 2.5% (n = 360,000); in the data active = max response below about -50%; inconclusive = no clear call, values can overlap the other calls; also: % is scaled to controls: 0 for no effect and ±100 for the full control effect
Target sequence (P35462 whole entry, looked up): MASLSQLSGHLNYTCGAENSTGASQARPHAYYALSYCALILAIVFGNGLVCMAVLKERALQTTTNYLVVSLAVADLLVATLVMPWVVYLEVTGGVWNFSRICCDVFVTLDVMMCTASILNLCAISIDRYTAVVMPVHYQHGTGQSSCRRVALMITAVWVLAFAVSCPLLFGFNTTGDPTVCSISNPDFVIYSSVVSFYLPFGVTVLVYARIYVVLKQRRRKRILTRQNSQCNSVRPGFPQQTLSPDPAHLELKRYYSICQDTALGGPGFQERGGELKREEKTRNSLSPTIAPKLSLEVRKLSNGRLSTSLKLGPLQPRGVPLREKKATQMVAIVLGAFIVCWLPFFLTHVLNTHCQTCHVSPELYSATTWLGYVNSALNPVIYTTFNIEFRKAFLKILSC
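Cells expressing the human receptor were seeded at 1500 cells/well, incubated overnight at 37 degrees C in 5% CO2, then exposed to library compounds with dopamine controls for 90 minutes at 37 degrees C before luminescent detection.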
D1 agonist: agonists of human D1 dopamine receptor | P21728 | activation, % at 2 µM | AID 504660 | actives 1% (n = 360,000) | HEK293 T-REx D1 cells, calcium flux, agonist mode; in the data active = activation above about 30%; also: 0% is about no effect
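Inducible HEK293 T-REx D1 cells, force-coupled to calcium signalling, were plated at 4000 cells/well with tetracycline and held overnight at 30 C. After no-wash calcium dye loading, compound-evoked calcium rise over 180 s flagged agonists.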
D1 PAM: enhances dopamine response at the human D1 receptor. P21728. HEK293 TREx D1 cells, calcium flux, dopamine EC20 potentiation. potentiation, % at 10 µM. actives 0.036% (n = 360,000). AID 504651; in the data active = potentiation above about 30%; also: 0% is about no effect
DRD3 agonist: agonists of human D3 dopamine receptor; actives 0.58% (n = 410,000); max activation, %; P35462; AID 652048; D3R DiscoveRx beta-arrestin cells, luminescence, 90 min; in the data active = max activation above about 30%; also: 0% is about no effect
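Cells at 1500/well, incubated overnight, then treated with pinned compounds (dopamine as control) for 90 min at 37 degrees C. DiscoveRx reagent added for 30 - 60 minutes at room temperature; luminescence read.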
Active calls of the source: *; u = inconclusive; x = not tested or not shown.

SMILES | D1 antagonist | D3 antag | D1 agonist | D1 PAM | DRD3 agonist
Cc1ccc(CN(Cc2ccco2)C(=O)c2oc3ccc(C)cc3c2C)cc1 | 12 | x | 37* | -2 | -4
O=C(Nn1c(O)c(C=C2N=c3ccccc3=N2)sc1=S)c1ccc(Cl)cc1 | -14 | -19 | 1 | -3 | 11
OC(COC(c1ccccc1)c1ccccc1)CN1CCc2ccccc2C1 (stereo unspecified) | -25 | -54* | 7 | -2 | -12
O=C(N/N=C/c1cccnc1)c1cc(-c2ccccc2Cl)nc2ccccc12 | -40* | -7 | -1 | -1 | 1
COc1ccc(CNCc2cccc(Cl)c2)cc1 | -1 | -50* | 14 | -8 | -14
CCN(CC)S(=O)(=O)c1ccc(Oc2ccccc2OC)cc1 | -15 | 3 | 8 | -3 | -11
O=C(Nc1cccnc1)c1ccc(-c2ccccc2)cc1 | -30* | -6 | 5 | -9 | 0
Cc1cc(O)c(C(C)C)cc1N=Nc1ccccc1C(=O)O | -3 | -19 | 6 | -4 | 3
O=C(Nc1ccc2nccnc2c1)Nc1ccccc1Cl | 6 | -3 | 26 | -12 | -1
OC(COc1ccc(OCC(O)CN2CCCCCC2)cc1)CN1CCCCCC1 (stereo unspecified) | 14 | 0 | -1 | 2 | -16
COCC1CCN(Cc2cn(C)nc2-c2cccc(Cl)c2)C1 (stereo unspecified) | -42* | 0 | 3 | -1 | 2
O=C(Nc1ccccc1C(=O)OCc1cc(=O)n2c3c(sc2n1)CCCC3)c1ccc(F)cc1 | 5 | x | 0 | 0 | -18
Cc1ccc(C)c(N2CCN(CC3CCCCC3)CC2)c1 | 17 | -57* | 5 | 1 | -14
O=C(NCc1ccc(Cl)cc1)c1ccc2c(c1)N(Cc1ccccc1F)C(=O)c1ccccc1S2=O (stereo unspecified) | -5 | x | 9 | -6 | 17
CC(C)(C)c1ccc(OCCCN2CCCC2)cc1 | -11 | -11 | 15 | -5 | -2
COc1ccc(S(=O)(=O)N2CCN(CC(=O)Nc3ccc(F)c(F)c3)CC2)cc1 | -33* | 16 | 8 | -8 | 5
CCCn1c(SCC(=O)Nc2cccc(C)n2)nc2c1c(=O)n(C)c(=O)n2C | -1 | 8 | 1 | -3 | 5
OC(CSc1ccccc1)CN1CCN(c2ccc(Cl)cc2)CC1 (stereo unspecified) | x | -86* | x | x | -14
Nc1ccccc1C(=O)N/N=C1\C2CN3CCN(C2)CC1(c1ccccc1)C3 | -5 | 16 | 5 | 3 | 1
CCOC(=O)c1cnc(-n2nc(C)cc2C)nc1NCc1ccccc1 | 8 | -20 | 24 | -5 | -4
Cc1ccc(-c2nc3ccc([N+](=O)[O-])cc3[nH]2)cc1 | -12 | -8 | 7 | -10 | -3
COc1cc2c(cc1OC)CN(C1CCC(C(C)(C)C)CC1)CC2 (stereo unspecified) | x | -88* | x | x | -19
CCOC(=O)c1scc(-c2ccc(C)cc2)c1S(=O)(=O)N1CCN(c2ccccc2F)CC1 | -12 | x | 0 | -4 | -19
Cc1cccc(CN2CCc3c([nH]c4ccccc34)C2)c1 | 2 | -90* | 4 | 0 | -15
COc1ccc(NC(=O)c2c(NC(=O)CNCC(C)C)sc3c2CCC3)c(OC)c1 | 1 | 5 | 3 | 1 | -12
SMILES | D1 antagonist | D3 antag | D1 agonist | D1 PAM | DRD3 agonist
CCOc1cc(CNCc2ccccc2)ccc1OCc1ccc(Cl)cc1 | -20 | 7 | 35* | 3 | -11
O=C(c1ccccc1)N1CCN(Cc2ccccc2Br)CC1 | -10 | -62* | 1 | 1 | 0
CCCCN(C)CCC(=O)Nc1ccc2c(c1)CCC2 | -25 | -57* | 10 | 0 | -15
CN(C1CCCCC1)S(=O)(=O)c1ccc(C(=O)Nc2sc3c(c2C(N)=O)CC(C)(C)NC3(C)C)cc1 | 0 | u | 28 | 7 | -1
C/C(=N\OCC(=O)OCC(=O)N(Cc1ccccc1)C(C)(C)C)c1ccc2c(c1)OCO2 | -36* | 6 | 25 | -10 | 10
O=C(O)c1ccc(-n2c(-c3cc(-c4ccco4)[nH]n3)n[nH]c2=S)cc1 | 8 | -91* | 0 | 1 | -11
Cc1ccc(S(=O)(=O)N2CCN(C(=O)COC(=O)c3ccc([N+](=O)[O-])o3)CC2)c(C)c1 | 2 | -14 | 2 | -3 | -3
C=CC(=O)NCC1OCCc2ccccc21 (stereo unspecified) | 4 | -2 | 1 | 1 | -5
Cc1oc(-c2ccccc2F)nc1CS(=O)CC(=O)NC(C)C (stereo unspecified) | -12 | x | 0 | -4 | 7
Cc1cc(Br)ccc1OCCOCCN1CCCC1 | -14 | -73* | 10 | -14 | -22
CCOc1cc(S(=O)(=O)N(Cc2ccccc2)Cc2ccccc2)c(OCC)cc1-n1cnnn1 | 7 | -63* | 4 | -5 | -3
O=C(NCCN1CCOCC1)c1ccc(-c2ccccc2)cc1 | -36* | -16 | 4 | 5 | -4
Brc1cccc(CN2CCN(c3ncccn3)CC2)c1 | -8 | -13 | 3 | 3 | 4
O=C(NCc1ccco1)c1sc(=S)n2c1[nH]c(=O)c1ccccc12 | -28 | 19 | 49* | -8 | 3
COCCn1c(=O)[nH]c2cc(C(=O)NCc3ccccc3)ccc2c1=O | 3 | 7 | 0 | 0 | -5
CC1(C(=O)NS(=O)(=O)C2CC2)CCCN(C(=O)c2ccc(C(F)(F)F)cc2)C1 (stereo unspecified) | x | 4 | x | x | 3
COc1cc(OC)c(OC)cc1/C=C/c1cc(C(=O)O)c2ccccc2n1 | 12 | 7 | 4 | -3 | 10
Cc1cc([N+](=O)[O-])cc(C)c1OCC(=O)N/N=C/c1ccc(OC(=O)c2ccccc2Br)cc1 | -33* | -11 | 4 | -4 | 3
COc1ccc2[nH]c3c(=O)n(/N=C/[C@H]4C(C)C=C(C)CC4C)c(=O)[nH]c3c2c1 (stereo partly specified) | 2 | -22 | -2 | -2 | 0
Cc1ccccc1CC1(CO)CCCN(Cc2c(C)nn(C)c2Cl)C1 (stereo unspecified) | -33* | -13 | 17 | -5 | -6
c1ccc(CN2CCN(CCN3CCn4c3nc3ccccc34)CC2)cc1 | 16 | -72* | -1 | -3 | 1
C[C@]12C=CC(=O)C=C1CC[C@@H]1[C@@H]2C(=O)C[C@@]2(C)[C@H]1CC[C@]2(O)C(=O)COC(=O)CCC(=O)O | -6 | -6 | 2 | -1 | 9
Cc1ccc(-n2c(Cc3cccn3C)nnc2SCC(=O)N2CCN(c3ccccc3)CC2)cc1 | 14 | -79* | 0 | 0 | -7
CCn1cnc2c(=O)oc3ccc(S(=O)(=O)N4CCN(c5cc(C)ccc5C)CC4)cc3c21 | -25 | x | 3 | -3 | 7
CCC1CN(S(=O)(=O)c2cc(-c3onc(C)c3C)ccc2C)c2cc(Cl)ccc2O1 (stereo unspecified) | 6 | x | 5 | -2 | 4
Cc1ccc(NC(=O)c2cc3nc(-c4ccc5c(c4)OCO5)cc(C(F)(F)F)n3n2)cc1Cl | 0 | x | 1 | -3 | 1
CCOc1ccc(-c2c(C(=O)N/N=C/c3ccsc3)nnn2-c2nonc2N)cc1 | 33 | 10 | 38* | 2 | 5

Screening results from PubChem BioAssay.
